Measurements reported in PubChem BioAssay.
The source made the active and inactive calls.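 The calls were made as follows, unless noted: active = compound raises insulin release from rat beta cells at 5 mM glucose, no numeric limit stated; inactive = the rest.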

Tests used:
[1] = Wnt pathway potentiators raising nuclear beta-catenin – imaging, WNT3A-conditioned medium, mouse C2C12, NPC library, primary screen (AID 1117326; in the data active = nuclear beta-catenin stimulation mostly above about 4.2%, no sharp cut-off; inactive = mostly below about 10%; also: reference of the scale not given here); conditions: stronger effect = higher value
[2] = stimulators of insulin release from INS-1E, primary screen, cell-based, 5 mM glucose, NPC library (AID 1117329); conditions: rat INS-1E insulin secretion, at 10 µM, stronger effect = higher value; also: reference of the scale not given here
[3] = growth inhibition of GSK3B-pretreated HCT116 cells – cell-based, CellTiter-Glo, 0.2 to 20 µM (AID 1117336;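 active = compounds lowering colon cancer cell viability after pretreatment blocking the GSK3B kinase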); conditions: HCT116 viability after GSK3B inhibitor, at 20 µM, stronger effect = higher value
[4] = inhibition of endothelial tube formation, primary screen, imaging, VEGF stimulated, CD31 staining, tube area, NPC library (AID 1117340;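 active = compound that reduces growth-factor-driven endothelial tube area in a mixed cell culture, no cutoff stated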); conditions: VEGF-stimulated ADSC/ECFC co-culture, at 10 µM, stronger effect = higher value
[5] = GLP1 release stimulators, primary, NCI-H716, NPC library (AID 1117341;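 active = compound raises GLP1 secretion from the human gut endocrine cells, with no numeric limit stated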; also: reference of the scale not given here); conditions: NCI-H716 cells, at 10 µM, stronger effect = higher value
[6] = HCT116 colon cancer cell growth inhibition, primary screen, CellTiter-Glo luminescence, NPC library (AID 1117342;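 active = compounds that lower survival of HCT116 colon cancer cells in the luminescence readout, no numeric limit stated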); conditions: at 20 µM (top of the series)
[7] = reduced SW480 viability measured with CellTiter-Glo, NPC library, primary (AID 1117343;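 active = compounds that lower viability of the colon cancer cells in the luminescence readout, with no numeric limit stated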); conditions: CellTiter-Glo luminescence; at 20 µM (top of the series)
[8] = NPC library primary testing for decreased DLD-1 cell viability via CellTiter-Glo (AID 1117346;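 active = compounds that lower survival of DLD-1 colon cancer cells in the luminescence readout, no cutoff given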); conditions: DLD-1 viability, CellTiter-Glo luminescence; at 20 µM (top of the series)

| SMILES | nuclear beta-catenin stimulation ([1]; at 10 µM) | nuclear beta-catenin stimulation ([1]; stimulation, at 2 µM) [%] | insulin secretion stimulation [2] | viability decrease [3] | tube area decrease [4] | GLP1 secretion stimulation [5] | inhibition of viability [6] | viability decrease (inhibition) [7] | viability decrease (inhibition) [8] |
| --- | --- | --- | --- | --- | --- | --- | --- | --- | --- |
| O=P(O)(O)OCC(O)CO (stereo not given) | 0.5% (inactive) | 0.5 | -2.1% (inactive) | 4.35% (inactive) | -14.2% (inactive) | 0.6% (inactive) | 9.3% (inactive) | 23.1% (inactive) | 18.2% (inactive) |
| CS(=O)(=O)c1ccc(-c2cn3ccccc3n2)cc1 | -2% (inactive) | -0.4 | 0.9% (inactive) | 18.1% (inactive) | -6.3% (inactive) | -2.6% (inactive) | 14.5% (inactive) | 22.6% (inactive) | 13.5% (inactive) |
| O=C(CCOCCOCCOCCOCCC(=O)Nc1c(I)cc(I)c(C(=O)O)c1I)Nc1c(I)cc(I)c(C(=O)O)c1I | -0.1% (inactive) | -1.6 | 0.1% (inactive) | -4.7% (inactive) | -12% (inactive) | 0.3% (inactive) | -2.1% (inactive) | -14.8% (inactive) | -2.6% (inactive) |
| CCCCCCCCCCCCCCCCCC(=O)O | 0.8% (inactive) | 0.7 | -1.2% (inactive) | -8.8% (inactive) | -12.7% (inactive) | -0.3% (inactive) | 1.8% (inactive) | 18.8% (inactive) | -6.85% (inactive) |
| CCN(CC)CCNC(=O)COc1ccc(Cl)cc1 | -2.4% (inactive) | -0.4 | 0.9% (inactive) | -9.5% (inactive) | -3.5% (inactive) | -4.5% (inactive) | 22.7% (inactive) | 34.2% (inactive) | 0.6% (inactive) |
| NC(Cc1ccc([N+](=O)[O-])cc1)C(=O)O (stereo not given) | -0.2% (inactive) | 0 | -0.8% (inactive) | -7.7% (inactive) | -16.5% (inactive) | -0.7% (inactive) | -2.8% (inactive) | -1.7% (inactive) | -20.4% (inactive) |
| O=C(CO)[C@@H](O)[C@H](O)[C@@H](O)CO | -1.8% (inactive) | -0.9 | 3% (inactive) | -1.5% (inactive) | -29.2% (inactive) | -2.6% (inactive) | 8.2% (inactive) | 4.9% (inactive) | 3.2% (inactive) |
| CC(C)=CCOc1ccc(/C=C/C(=O)c2ccc(OCC=C(C)C)cc2OCC(=O)O)cc1 | 10.1% (inactive) | -0.2 | 0.6% (inactive) | 99.2% (active) | 108% (active) | -0.1% (inactive) | 99.6% (active) | 102% (active) | 102% (active) |
| Nc1ccc(S(=O)(=O)NCc2ccccc2)cc1 | 0.8% (inactive) | 1.8 | -2.5% (inactive) | -8.1% (inactive) | -5.2% (inactive) | 0.6% (inactive) | -18.3% (inactive) | 37.6% (inactive) | 10.1% (inactive) |
| CCCCCCCCCCOCC(O)CN (stereo not given) | 49.7% (active) | -0.2 | 4.5% (inactive) | 91.1% (active) | 65% (active) | -3.3% (inactive) | 84.7% (active) | 102% (active) | 98.4% (active) |
| COC(=O)[C@H]1[C@H]2C[C@@H]3c4[nH]c5cc(OC)ccc5c4CCN3C[C@H]2C[C@@H](OC(=O)COc2ccc(OC)cc2)[C@@H]1OC | 3.2% (inactive) | -0.2 | -1.2% (inactive) | 10.9% (inactive) | 9.6% (inactive) | 8.5% (inactive) | 33.6% (inactive) | -12.3% (inactive) | 1.9% (inactive) |
| O=C1NC(c2ccccc2)(c2ccccc2)C(=O)N1COP(=O)(O)O | 1.6% (inactive) | 3.6 | -0.5% (inactive) | -27% (inactive) | -13% (inactive) | 5.2% (inactive) | -8.63% (inactive) | -3.4% (inactive) | -11% (inactive) |
| CC(=O)Nc1ccc(OCCOCCOc2ccc(NC(C)=O)cc2)cc1 | 0.3% (inactive) | 0.3 | -2.6% (inactive) | 0.7% (inactive) | -0.3% (inactive) | -1.2% (inactive) | -3.5% (inactive) | 11.3% (inactive) | -8.2% (inactive) |
| O=C(O)c1ccccc1Nc1cc(Cl)ccc1C(=O)O | 2% (inactive) | -1.8 | 0.5% (inactive) | 2.4% (inactive) | -18.4% (inactive) | 0.1% (inactive) | -1.2% (inactive) | -23.2% (inactive) | -18.7% (inactive) |
| COc1ccc2nc(SCc3ncc(C)c(OC)c3C)[nH]c2c1 | 1.9% (inactive) | 0.8 | 3.1% (inactive) | 1% (inactive) | 24.8% (inactive) | 1.6% (inactive) | 26.8% (inactive) | -12.2% (inactive) | -6.1% (inactive) |
| Cc1ccc(S(=O)(=O)NC(=O)NC2CCCCCCC2)cc1 | -0.3% (inactive) | 0.1 | 18.5% (inactive) | 11.2% (inactive) | 14.5% (inactive) | 3.1% (inactive) | -9.1% (inactive) | 36.4% (inactive) | 12.9% (inactive) |
| CCCCCCCC(=O)OCC(O)CO (stereo not given) | -2% (inactive) | -1.7 | 2.1% (inactive) | -10.8% (inactive) | -3.1% (inactive) | -3.4% (inactive) | -7.47% (inactive) | 16.9% (inactive) | -20.5% (inactive) |
| Cc1cccc(OCC(O)CNC(C)(C)C)c1C (stereo not given) | -0.4% (inactive) | 0.2 | 1% (inactive) | -0.4% (inactive) | 18.2% (inactive) | -1% (inactive) | 23.8% (inactive) | 24.5% (inactive) | 8.8% (inactive) |
| CCCOC(=O)c1cc(O)c(O)c(O)c1 | 4.2% (inactive) | 1.9 | -1.6% (inactive) | 43.1% (inactive) | 71.3% (active) | -2.1% (inactive) | 35.1% (inactive) | 78.3% (active) | 58.4% (active) |
| CN(C)C(=O)CNC(=O)Cc1ccccc1 | -0.3% (inactive) | 2.4 | 2.5% (inactive) | 4.9% (inactive) | 7.1% (inactive) | -1.3% (inactive) | 7.5% (inactive) | -4.5% (inactive) | -0.5% (inactive) |
| O=C(O)c1cc(=O)c2c3nc4ccccc4oc-3cc(=O)c2[nH]1 | -0.4% (inactive) | -0.7 | -0.1% (inactive) | 10.4% (inactive) | 16.6% (inactive) | -7.4% (inactive) | -31.1% (inactive) | 17.8% (inactive) | -15.6% (inactive) |
| COc1ccc2cc(C=O)ccc2c1 | 0.1% (inactive) | 0.2 | 0.95% (inactive) | 17.4% (inactive) | -8.2% (inactive) | -3.7% (inactive) | 16.4% (inactive) | 7% (inactive) | 5.8% (inactive) |
| COC(=O)c1cc(S(C)(=O)=O)ccc1OC | 1% (inactive) | 3.6 | 2% (inactive) | -2.3% (inactive) | -4.1% (inactive) | -1.3% (inactive) | 6.4% (inactive) | -3.4% (inactive) | -1.9% (inactive) |
| CC(=O)O[C@H]1C[C@@H]2CC[C@H]3[C@H]4C[C@H]([N+]5(C)CCCCC5)[C@@H](OC(C)=O)[C@@]4(C)CC[C@@H]3[C@@]2(C)C[C@H]1[N+]1(C)CCCCC1 | 0.7% (inactive) | 0.2 | -1.1% (inactive) | -2.7% (inactive) | 9.9% (inactive) | -1.6% (inactive) | -3.6% (inactive) | -1.7% (active) | -2.8% (inactive) |
| COC(=O)Nc1nc2ccc(C(=O)C3CC3)cc2[nH]1 | 41.8% (active) | 54.5 | 1.9% (inactive) | 93.1% (active) | 103% (active) | -0.3% (inactive) | 87.9% (active) | 32.9% (inactive) | 51.6% (active) |
| O=C(OCC(COC(=O)c1cccnc1)(COC(=O)c1cccnc1)COC(=O)c1cccnc1)c1cccnc1 | -0.6% (inactive) | -0.3 | 1.6% (inactive) | -13.3% (inactive) | -11.4% (inactive) | 0.8% (inactive) | 17.4% (inactive) | -4.3% (inactive) | -2.7% (inactive) |
| CC1(C)OC[C@@H]2O[C@@]3(C(=O)O)OC(C)(C)O[C@H]3[C@@H]2O1 | -1.7% (inactive) | -0.3 | 4.8% (inactive) | -3% (inactive) | -12.4% (inactive) | -3.6% (inactive) | -1.6% (inactive) | 26.9% (inactive) | 0.3% (inactive) |
| CN(C)c1ccc(C(=C2C=CC(=[N+](C)C)C=C2)c2ccccc2)cc1 | 4.5% (active) | 63.1 | 0.2% (inactive) | 100% (active) | 109% (active) | 0.7% (inactive) | 99.7% (active) | 102% (active) | 102% (active) |
| CC(C)(C)c1ccc(C(=O)CCCCl)cc1 | -0.1% (inactive) | 0.6 | 3.7% (inactive) | -2.4% (inactive) | 20.9% (inactive) | -3.6% (inactive) | 10.3% (inactive) | -21.3% (inactive) | 0.9% (inactive) |
| CCOCCn1c(C2CCN(CCc3ccc(C(C)(C)C(=O)O)cc3)CC2)nc2ccccc21 | -0.1% (inactive) | 1.3 | -0.3% (inactive) | -2.4% (inactive) | 3.7% (inactive) | -2.2% (inactive) | -1.6% (inactive) | -6.3% (inactive) | -10.2% (inactive) |
